Test results from the supplement of paper PMC10849652.
Of roughly 8,800 targets only a part is listed; those with a hit were picked by preference. About 0.5% of all pairs of compound and target were hits.

compound: C1=CC=C(C=C1)[C@H](COC2=CC3=C(C=C2)NC(=O)N3)NC(=O)C4=CC=CN(C4=O)CC5=CC(=C(C=C5)F)F; test: log2 fold change, soluble protein after heating vs DMSO (PISA); higher = thermal stabilisation; K562 lysate, 10 uM; active = over 0.2 and 3.5 SD of the protein, either way, in both replicates (recomputed)
Outline: (§1)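 K562 pellets were dounce-homogenised in PBS pH 7.4 containing 1 mM MgCl2, and the crude extract, at 1 mg/mL protein, was exposed to 10 μM compound for 30 min. Aliquots were heated for 3 min across 48°C-58°C, pooled, brought to 0.5% NP-40 at 4°C and spun at 21,000xg for 90 min, with the supernatant taken as soluble protein. TMTpro 16plex LC-MS/MS with equalised channel sums quantified that protein. Values are log-two fold changes in thermal stability relative to solvent controls, taken from duplicates.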

Sequence of UniProt P27348 (P27348 whole entry, looked up): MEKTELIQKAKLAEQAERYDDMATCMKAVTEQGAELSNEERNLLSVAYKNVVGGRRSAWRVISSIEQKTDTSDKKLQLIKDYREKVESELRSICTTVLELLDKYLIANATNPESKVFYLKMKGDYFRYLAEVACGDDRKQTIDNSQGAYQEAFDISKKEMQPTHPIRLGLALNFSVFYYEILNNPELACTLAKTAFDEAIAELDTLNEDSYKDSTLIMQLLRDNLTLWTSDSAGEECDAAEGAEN
Sequence of UniProt Q9Y5J1 (Q9Y5J1 whole entry, looked up): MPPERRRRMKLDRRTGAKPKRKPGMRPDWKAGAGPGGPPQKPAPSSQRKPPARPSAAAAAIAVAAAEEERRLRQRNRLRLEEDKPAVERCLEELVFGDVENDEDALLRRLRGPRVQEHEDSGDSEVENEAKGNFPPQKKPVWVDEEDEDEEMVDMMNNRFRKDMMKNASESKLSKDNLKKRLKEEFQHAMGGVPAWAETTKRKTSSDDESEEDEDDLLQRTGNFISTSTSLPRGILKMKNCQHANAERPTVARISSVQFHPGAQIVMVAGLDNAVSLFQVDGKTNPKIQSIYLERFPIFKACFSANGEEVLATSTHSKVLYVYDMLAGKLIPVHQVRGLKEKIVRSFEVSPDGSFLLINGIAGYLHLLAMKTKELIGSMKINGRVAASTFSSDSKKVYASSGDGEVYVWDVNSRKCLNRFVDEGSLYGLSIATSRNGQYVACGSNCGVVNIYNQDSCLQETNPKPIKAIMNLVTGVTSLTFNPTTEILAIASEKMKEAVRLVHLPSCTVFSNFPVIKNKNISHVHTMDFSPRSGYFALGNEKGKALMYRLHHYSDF
Sequence of UniProt Q9H270 (Q9H270 whole entry, looked up): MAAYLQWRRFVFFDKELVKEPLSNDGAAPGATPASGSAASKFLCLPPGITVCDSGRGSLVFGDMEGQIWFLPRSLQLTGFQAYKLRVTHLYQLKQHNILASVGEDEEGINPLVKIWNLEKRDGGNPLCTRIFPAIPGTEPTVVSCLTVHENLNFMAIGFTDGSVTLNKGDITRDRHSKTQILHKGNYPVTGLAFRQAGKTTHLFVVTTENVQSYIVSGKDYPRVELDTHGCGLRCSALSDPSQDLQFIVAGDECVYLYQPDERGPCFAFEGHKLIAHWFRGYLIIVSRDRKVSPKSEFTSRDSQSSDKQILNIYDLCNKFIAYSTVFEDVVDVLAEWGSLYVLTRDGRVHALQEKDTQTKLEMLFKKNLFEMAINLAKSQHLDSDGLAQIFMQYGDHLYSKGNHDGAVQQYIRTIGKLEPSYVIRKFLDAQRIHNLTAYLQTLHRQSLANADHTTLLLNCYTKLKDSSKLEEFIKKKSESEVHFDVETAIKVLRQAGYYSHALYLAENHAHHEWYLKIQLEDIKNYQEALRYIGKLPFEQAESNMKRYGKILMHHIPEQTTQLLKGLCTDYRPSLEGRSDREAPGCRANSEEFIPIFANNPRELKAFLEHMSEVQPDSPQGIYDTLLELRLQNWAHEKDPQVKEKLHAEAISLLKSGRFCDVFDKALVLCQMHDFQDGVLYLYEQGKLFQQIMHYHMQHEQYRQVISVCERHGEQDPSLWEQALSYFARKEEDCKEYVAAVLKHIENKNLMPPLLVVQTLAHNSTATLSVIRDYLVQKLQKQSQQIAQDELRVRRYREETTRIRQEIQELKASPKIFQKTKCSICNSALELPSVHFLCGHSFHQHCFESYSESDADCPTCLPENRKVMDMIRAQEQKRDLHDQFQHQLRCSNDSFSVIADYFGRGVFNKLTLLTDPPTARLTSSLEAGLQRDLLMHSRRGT
Sequence of UniProt Q96QU8 (Q96QU8 whole entry, looked up): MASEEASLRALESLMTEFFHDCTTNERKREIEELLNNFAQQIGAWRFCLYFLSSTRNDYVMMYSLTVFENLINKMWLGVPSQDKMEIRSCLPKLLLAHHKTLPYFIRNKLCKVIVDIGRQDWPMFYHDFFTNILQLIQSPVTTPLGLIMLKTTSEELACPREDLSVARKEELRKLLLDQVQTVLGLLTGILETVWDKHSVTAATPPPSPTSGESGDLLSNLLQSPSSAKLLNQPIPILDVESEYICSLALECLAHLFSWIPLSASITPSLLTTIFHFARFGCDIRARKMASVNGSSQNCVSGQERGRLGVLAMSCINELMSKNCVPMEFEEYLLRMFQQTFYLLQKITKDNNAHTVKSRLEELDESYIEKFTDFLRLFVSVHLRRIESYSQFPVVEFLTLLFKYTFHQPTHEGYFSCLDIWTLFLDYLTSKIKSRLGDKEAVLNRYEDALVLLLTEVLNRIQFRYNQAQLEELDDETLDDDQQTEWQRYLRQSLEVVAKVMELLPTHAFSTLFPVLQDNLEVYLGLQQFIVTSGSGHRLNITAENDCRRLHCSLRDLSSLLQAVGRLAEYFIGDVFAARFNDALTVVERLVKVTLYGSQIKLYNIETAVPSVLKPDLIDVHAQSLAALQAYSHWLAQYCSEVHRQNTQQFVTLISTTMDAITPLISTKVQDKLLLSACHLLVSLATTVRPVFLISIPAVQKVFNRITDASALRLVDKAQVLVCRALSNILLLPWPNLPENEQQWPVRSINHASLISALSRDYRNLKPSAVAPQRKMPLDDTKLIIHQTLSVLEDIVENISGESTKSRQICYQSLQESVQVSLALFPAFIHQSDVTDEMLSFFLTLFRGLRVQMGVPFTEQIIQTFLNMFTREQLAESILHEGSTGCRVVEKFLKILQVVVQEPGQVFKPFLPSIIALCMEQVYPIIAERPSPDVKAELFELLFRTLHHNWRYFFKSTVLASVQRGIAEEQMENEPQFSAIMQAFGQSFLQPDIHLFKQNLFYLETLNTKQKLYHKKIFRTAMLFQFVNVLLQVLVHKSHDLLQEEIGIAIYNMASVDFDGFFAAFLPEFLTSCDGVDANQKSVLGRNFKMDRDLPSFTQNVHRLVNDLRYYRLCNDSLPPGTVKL
Sequence of UniProt Q86UK7 (Q86UK7 whole entry, looked up): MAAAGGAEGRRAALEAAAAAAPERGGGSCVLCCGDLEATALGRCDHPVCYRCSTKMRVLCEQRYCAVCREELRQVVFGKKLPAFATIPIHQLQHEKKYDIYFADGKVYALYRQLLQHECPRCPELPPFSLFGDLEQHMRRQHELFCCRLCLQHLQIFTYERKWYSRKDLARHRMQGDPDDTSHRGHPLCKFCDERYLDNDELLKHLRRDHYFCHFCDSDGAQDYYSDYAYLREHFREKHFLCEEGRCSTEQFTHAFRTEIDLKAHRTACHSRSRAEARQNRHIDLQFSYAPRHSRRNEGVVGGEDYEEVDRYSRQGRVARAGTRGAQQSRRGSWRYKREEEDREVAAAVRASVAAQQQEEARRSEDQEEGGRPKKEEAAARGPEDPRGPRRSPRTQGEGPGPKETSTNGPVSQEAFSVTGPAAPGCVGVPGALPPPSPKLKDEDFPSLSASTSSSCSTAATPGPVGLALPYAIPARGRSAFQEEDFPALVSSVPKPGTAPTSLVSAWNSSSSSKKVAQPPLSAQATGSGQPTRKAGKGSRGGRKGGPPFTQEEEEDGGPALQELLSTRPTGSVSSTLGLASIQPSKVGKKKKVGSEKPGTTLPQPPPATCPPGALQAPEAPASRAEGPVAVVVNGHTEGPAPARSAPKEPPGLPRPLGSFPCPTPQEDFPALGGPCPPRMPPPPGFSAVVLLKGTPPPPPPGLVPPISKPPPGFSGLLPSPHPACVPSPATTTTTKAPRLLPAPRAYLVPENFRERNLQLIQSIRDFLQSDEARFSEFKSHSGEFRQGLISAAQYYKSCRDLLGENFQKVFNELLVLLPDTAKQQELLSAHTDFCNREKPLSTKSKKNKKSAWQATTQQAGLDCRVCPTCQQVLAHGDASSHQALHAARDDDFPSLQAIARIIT
Sequence of UniProt Q9NQZ2 (Q9NQZ2 whole entry, looked up): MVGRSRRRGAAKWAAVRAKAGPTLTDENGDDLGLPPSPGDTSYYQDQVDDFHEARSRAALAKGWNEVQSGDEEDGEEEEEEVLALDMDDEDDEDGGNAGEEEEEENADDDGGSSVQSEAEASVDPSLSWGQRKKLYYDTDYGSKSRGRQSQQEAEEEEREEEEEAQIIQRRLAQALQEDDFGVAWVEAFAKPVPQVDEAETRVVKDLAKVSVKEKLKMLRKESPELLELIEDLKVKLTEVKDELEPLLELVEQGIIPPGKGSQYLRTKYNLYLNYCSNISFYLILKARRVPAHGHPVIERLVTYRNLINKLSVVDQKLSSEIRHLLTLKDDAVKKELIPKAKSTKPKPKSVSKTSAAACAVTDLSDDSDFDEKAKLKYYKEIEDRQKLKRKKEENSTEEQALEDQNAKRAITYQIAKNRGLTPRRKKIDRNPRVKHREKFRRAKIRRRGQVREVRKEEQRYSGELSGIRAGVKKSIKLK
Sequence of UniProt Q9UL40 (Q9UL40 whole entry, looked up): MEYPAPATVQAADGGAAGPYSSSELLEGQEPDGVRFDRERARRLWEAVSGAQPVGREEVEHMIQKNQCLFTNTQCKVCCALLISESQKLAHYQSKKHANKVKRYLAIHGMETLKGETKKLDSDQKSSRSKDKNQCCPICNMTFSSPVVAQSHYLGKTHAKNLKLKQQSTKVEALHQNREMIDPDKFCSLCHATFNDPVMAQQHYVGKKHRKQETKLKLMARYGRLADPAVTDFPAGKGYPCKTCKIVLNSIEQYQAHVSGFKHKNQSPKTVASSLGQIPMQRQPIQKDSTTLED
Sequence of UniProt P04004 (P04004 whole entry, looked up): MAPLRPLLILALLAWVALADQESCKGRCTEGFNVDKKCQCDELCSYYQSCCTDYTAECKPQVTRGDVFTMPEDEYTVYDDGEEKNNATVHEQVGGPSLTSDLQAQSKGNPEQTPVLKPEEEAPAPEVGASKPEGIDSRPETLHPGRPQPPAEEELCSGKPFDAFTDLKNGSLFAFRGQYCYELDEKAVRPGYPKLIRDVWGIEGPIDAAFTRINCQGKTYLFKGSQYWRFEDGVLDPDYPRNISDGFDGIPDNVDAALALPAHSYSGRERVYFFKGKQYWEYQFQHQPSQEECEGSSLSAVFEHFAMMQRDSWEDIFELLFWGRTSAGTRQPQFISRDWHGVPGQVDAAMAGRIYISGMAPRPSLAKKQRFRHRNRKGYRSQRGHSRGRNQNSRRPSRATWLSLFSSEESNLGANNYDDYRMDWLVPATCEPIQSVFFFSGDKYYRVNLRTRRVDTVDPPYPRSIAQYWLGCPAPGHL

Row | Target | log2 fold change
1 | ZNF598 isoform 3 (UniProt Q86UK7) | -0.037 (inactive)
2 | XPO1 (UniProt O14980) | -0.024 (inactive)
3 | WIPI2 isoform 6 (UniProt Q9Y4P8) | 0.092 (inactive)
4 | WIPI1 (UniProt Q5MNZ9) | 0.094 (inactive)
5 | ZNF346 (UniProt Q9UL40) | 0.031 (inactive)
6 | YTHDC2 (UniProt Q9H6S0) | 0.004 (inactive)
7 | WRNIP1 (UniProt Q96S55) | -0.051 (inactive)
8 | ZNF318 (UniProt Q5VUA4) | -0.017 (inactive)
9 | UTRN isoform 2 (UniProt P46939) | 0.026 (inactive)
10 | XPO6 (UniProt Q96QU8) | -0.053 (inactive)
11 | VTN (UniProt P04004) | -0.009 (inactive)
12 | UTP18 (UniProt Q9Y5J1) | 0.117 (inactive)
13 | VPS11 (UniProt Q9H270) | -0.018 (inactive)
14 | ZYG11A (UniProt Q6WRX3) | -0.075 (inactive)
15 | ZC3H13 (UniProt Q5T200) | -0.005 (inactive)
16 | ZSWIM8 isoform 4 (UniProt A7E2V4) | 0.076 (inactive)
17 | YWHAQ (UniProt P27348) | 0.002 (inactive)
18 | UTP3 (UniProt Q9NQZ2) | -0.009 (inactive)
19 | WAS (UniProt P42768) | 0.003 (inactive)

compound: CC1=C(SC2=C1C(=N[C@H](C3=NN=C(N32)C)CC(=O)N)C4=CC=C(C=C4)Cl)C; test: as above
Outline: as §1

Row | Target | log2 fold change
20 | ZNF598 isoform 3 (UniProt Q86UK7) | -0.014 (inactive)
21 | XPO1 (UniProt O14980) | 0.023 (inactive)
22 | WIPI2 isoform 6 (UniProt Q9Y4P8) | 0.088 (inactive)
23 | WIPI1 (UniProt Q5MNZ9) | 0.023 (inactive)
24 | ZNF346 (UniProt Q9UL40) | -0.017 (inactive)
25 | YTHDC2 (UniProt Q9H6S0) | -0.018 (inactive)
26 | WRNIP1 (UniProt Q96S55) | -0.033 (inactive)
27 | ZNF318 (UniProt Q5VUA4) | 0.133 (inactive)
28 | UTRN isoform 2 (UniProt P46939) | 0.037 (inactive)
29 | XPO6 (UniProt Q96QU8) | 0.057 (inactive)
30 | VTN (UniProt P04004) | -0.039 (inactive)
31 | UTP18 (UniProt Q9Y5J1) | -0.005 (inactive)
32 | VPS11 (UniProt Q9H270) | -0.001 (inactive)
33 | ZYG11A (UniProt Q6WRX3) | -0.13 (inactive)
34 | ZC3H13 (UniProt Q5T200) | -0.039 (inactive)
35 | ZSWIM8 isoform 4 (UniProt A7E2V4) | -0.038 (inactive)
36 | YWHAQ (UniProt P27348) | 0.021 (inactive)
37 | UTP3 (UniProt Q9NQZ2) | -0.035 (inactive)
38 | WAS (UniProt P42768) | -0.006 (inactive)

compound: CC1=C2C(=CC=C1)N=C(N(C2=O)C3=CC=CC=C3C)CN4C=NC5=C(N=CN=C54)N; test: as above
Outline: as §1

Row | Target | log2 fold change
39 | ZNF598 isoform 3 (UniProt Q86UK7) | 0.006 (inactive)
40 | XPO1 (UniProt O14980) | 0.012 (inactive)
41 | ZDHHC17 (UniProt Q8IUH5) | 0.057 (inactive)
42 | YBEY (UniProt P58557) | 0.046 (inactive)
43 | ZKSCAN8 (UniProt Q15776) | -0.065 (inactive)
44 | YTHDC2 (UniProt Q9H6S0) | -0.078 (inactive)
45 | WRNIP1 (UniProt Q96S55) | 0.024 (inactive)
46 | ZNF318 (UniProt Q5VUA4) | 0 (inactive)
47 | XPO6 (UniProt Q96QU8) | 0.023 (inactive)
48 | ZBTB40 (UniProt Q9NUA8) | -0.06 (inactive)
49 | VTN (UniProt P04004) | -0.094 (inactive)
50 | UTP18 (UniProt Q9Y5J1) | -0.088 (inactive)
51 | VPS11 (UniProt Q9H270) | 0.044 (inactive)
52 | ZC3H13 (UniProt Q5T200) | 0.013 (inactive)
53 | ZSWIM8 isoform 4 (UniProt A7E2V4) | 0.071 (inactive)
54 | VPS72 (UniProt Q15906) | 0.027 (inactive)
55 | YWHAQ (UniProt P27348) | -0.001 (inactive)
56 | UTP3 (UniProt Q9NQZ2) | 0.076 (inactive)

compound: Cc1sc2c(c1C)C(c1ccc(Cl)cc1)=N[C@@H](CC(=O)OC(C)(C)C)c1nnc(C)n1-2; test: as above
Outline: as §1

Row | Target | log2 fold change
57 | ZNF598 isoform 3 (UniProt Q86UK7) | 0.034 (inactive)
58 | XPO1 (UniProt O14980) | 0.008 (inactive)
59 | ZDHHC17 (UniProt Q8IUH5) | -0.181 (inactive)
60 | WAC isoform 5 (UniProt Q9BTA9) | -0.232 (inactive)
61 | WSB1 (UniProt Q9Y6I7) | 0.036 (inactive)
62 | WIPI1 (UniProt Q5MNZ9) | 0.035 (inactive)
63 | YBEY (UniProt P58557) | -0.016 (inactive)
64 | ZKSCAN8 (UniProt Q15776) | -0.026 (inactive)
65 | ZNF346 (UniProt Q9UL40) | -0.205 (active)
66 | YTHDC2 (UniProt Q9H6S0) | -0.002 (inactive)
67 | WRNIP1 (UniProt Q96S55) | 0.016 (inactive)
68 | ZNF318 (UniProt Q5VUA4) | 0.018 (inactive)
69 | XPO6 (UniProt Q96QU8) | 0.039 (inactive)
70 | ZBTB40 (UniProt Q9NUA8) | -0.004 (inactive)
71 | VTN (UniProt P04004) | -0.053 (inactive)
72 | UTP18 (UniProt Q9Y5J1) | -0.013 (inactive)
73 | VPS11 (UniProt Q9H270) | 0.048 (inactive)
74 | VASN (UniProt Q6EMK4) | -0.017 (inactive)
75 | ZC3H13 (UniProt Q5T200) | -0.061 (inactive)
76 | ZNF281 (UniProt Q9Y2X9) | -0.02 (inactive)
77 | ZSWIM8 isoform 4 (UniProt A7E2V4) | 0.013 (inactive)
78 | ZNF146 (UniProt Q15072) | -0.059 (inactive)
79 | VPS72 (UniProt Q15906) | -0.015 (inactive)
80 | YWHAQ (UniProt P27348) | 0.076 (inactive)
81 | UTP3 (UniProt Q9NQZ2) | -0.158 (inactive)
82 | WAS (UniProt P42768) | -0.095 (inactive)
